# MEKK2 WT-MEK5: raises or lowers MEK5 binding to wildtype human MEKK2 PB1 domain | AID 1531 | binding response (% of control), % at 10 µM | 290,000 tested, 1.1% active | Q9Y2U5 | bead flow cytometry, Alexa488-MEK5 binding to MEKK2 WT; actives lie on both sides; in the data active = binding response below about 67% or above about 130%
# UBC13 inh: inhibitors of human UBC13 polyubiquitin chain formation; 330,000 tested, 0.47% active; AID 485273; P61088; TR-FRET; inhibition, % at 20 µM; in the data active = inhibition above about 45%, passing the limit was not always enough
# Target sequence (P61088 whole entry, looked up): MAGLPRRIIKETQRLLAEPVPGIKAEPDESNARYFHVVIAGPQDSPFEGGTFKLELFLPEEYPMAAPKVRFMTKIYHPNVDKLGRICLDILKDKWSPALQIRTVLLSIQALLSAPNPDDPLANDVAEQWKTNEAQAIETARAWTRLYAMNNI
# MEKK2mut PB1 HTS: signal of MEK5 binding to mutant human MEKK2 PB1 domain; bead flow cytometry, Alexa488-MEK5 binding to MEKK2 mutant; AID 1530; percent response, % at 10 µM; 290,000 tested, 0.35% active; in the data active = percent response above about 24%, passing the limit was not always enough
# MEKK3 PB1 HTS: raises or lowers MEK5 binding to the human MEKK3 PB1 domain; 290,000 tested, 1.4% active; Q99759; bead-based flow cytometry, Alexa488-MEK5 binding to MEKK3; actives lie on both sides; 0 = blocked by unlabeled MEK5, 100 = vehicle; AID 1529; binding response (% of control), % at 10 µM;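 active = binding response more than 3 SD above or below the average of its plate-row segment, actives on both sides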;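 also: Alexa488 bead fluorescence after subtracting the streptavidin-only scavenger bead signal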
# MEKK2wt confirm: raises or lowers MEK5 binding to wildtype human MEKK2, retest. shares compounds with MEKK3 PB1 HTS. bead flow cytometry, Alexa488-MEK5 binding to MEKK2 WT; actives lie on both sides. binding response (% of control), % at 10 µM. 5,900 tested, 2.4% active. AID 1892; in the data active = binding response below about 16% or above about 210%; inactive = in between
# MEKK2mut-MEK5: signal of MEK5 binding to mutant human MEKK2, retest | bead flow cytometry, Alexa488-MEK5 binding to MEKK2 mutant | shares compounds with MEKK3 PB1 HTS | percent response, % at 10 µM | 5,900 tested, 2% active; in the data active = percent response mostly above about 71%, no sharp cut-off; inactive = mostly below about 38%;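 also: higher means compound restores mutant binding toward wildtype level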
# MEKK3 confirm: MEKK3-MEK5 PB1 inhibition, single concentration confirmation; shares compounds with MEKK3 PB1 HTS; bead flow cytometry, Alexa488-MEK5 binding to MEKK3; hits give low values; binding response (% of control), % at 10 µM; 5,900 tested, 1.8% active; AID 1894;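 active = binding response below 72% of control, or above a set upper limit, though filed actives all read lower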;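 also: 100% = DMSO only wells and 0% = binding blocked by excess unlabeled MEK5; lower values mean stronger disruption of MEK5 binding to MEKK3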
# Active calls of the source: *; ? = inconclusive; . = no result given; [ ] = remark or other dose. Rows were chosen to be rich in hits. Some 2.3% of all compounds tested hit in one or more screens of this group.
SMILES,MEKK2 WT-MEK5,UBC13 inh,MEKK2mut PB1 HTS,MEKK3 PB1 HTS,MEKK2wt confirm,MEKK2mut-MEK5,MEKK3 confirm
Nc1ncc(S(=O)(=O)c2ccc(Cl)cc2)c(N)n1,107,14,0,100,.,.,.
c1ccc(CN2CCC(Nc3nc(-c4cccnc4)nc4ccccc34)CC2)cc1,144*,-2,16,102,137,12,98
CCn1c(SCC(=O)N/N=C/C(C)=C/c2ccco2)nnc1-c1ccccc1,99,-16,2,104,.,.,.
NNC(=O)c1ccccc1CO,110,-6,4,103,.,.,.
COc1ccc(Cn2c(SCc3ccc(C)cc3)nc3cc(OC)c(OC)cc3c2=N)cc1Cl,212*,38,71*,102,208*,80*,102
CCn1c(C)[n+](Cc2ccccc2)c2ccc(C(=O)OC)cc21,106,6,4,103,.,.,.
Cc1noc(C)c1S(=O)(=O)Nc1ccc(C(=O)NC2CCCCC2)cc1,33*[inhibitor],3,-32,20*[inhibitor],101,6,103
Cc1ccc(NC(=O)CSCC(=O)NC2=NCCS2)cc1,.,3,.,.,.,.,.
O=C(OCc1nc2ccccc2s1)c1ccc([N+](=O)[O-])o1,99,-9,0,103,.,.,.
COc1cc2c(cc1NC(=S)Nc1cccc(C(F)(F)F)c1)oc1ccccc12,153*,4,19,102,126,-7,101
C=CCOc1ccc(C2C(C(=O)c3ccco3)=C(O)C(=O)N2c2nnc(C)s2)cc1 (centres undefined),97,1,-3,100,.,.,.
O=C(NCCCCCCNC(=O)c1cncc(O)c1)c1cncc(O)c1,108,4,4,116,.,.,.
Cc1ccc(CSc2nnc(-c3ccc(NS(=O)(=O)c4ccccc4)cc3)o2)cc1,26*[inhibitor],-11,3,21*[inhibitor],100,-8,102
COc1cccc(CNC(=O)CC2C(=O)NCCN2CCCc2ccccc2)c1 (centres undefined),129,2,15,108,.,.,.
Cc1ccc(S(=O)(=O)N(c2nc(N(C)C)nc(N(C)C)n2)n2cnnc2)cc1,98,3,5,100,.,.,.
COCC(=O)Nc1cc(C(=O)Nc2ccccc2C)ccc1Cl,83,-5,-12,82*[inhibitor],94,-9,98
CC(O)CNc1ccc(-c2nn(C)c(=O)c3ccccc23)cc1[N+](=O)[O-] (centres undefined),101,-104,7,103,.,.,.
COc1cc(NC2c3ccccc3C(=O)N2Cc2ccccc2Cl)cc(OC)c1 (centres undefined),116,-8,29,135*,97,-1,96
O=C(NNC1=C(C(=O)C(F)(F)F)CCC1)c1ccc(Br)cc1,124,-2,25*,125*,101,2,101
CCOC(=O)C1=C(COC(=O)/C=C/c2ccc(SC)cc2)NC(=O)NC1C (centres undefined),.,6,.,.,.,.,.
CS(=O)(=O)N1N=C(c2ccc(Br)cc2)CC1c1ccc2c(c1)OCO2 (centres undefined),14*,14,83*,94,103,-2,96
CC(=O)c1c(C)[nH]c(C(=O)CSc2nnc(-c3ccco3)o2)c1C,127,0,7,152*,97,-6,100
Cc1ccc(S(=O)(=O)n2[nH]c(=O)cc2NC(=O)c2cccs2)cc1,-4.0*[inhibitor],-9,2,1.0*[inhibitor],94,-5,98
CCn1c(=O)cc(SCC(=O)N2CCCCC2)c2ccccc21,101,20,3,106,.,.,.
Fc1ccc(CSc2nnc(-c3ccco3)o2)cc1,85,6,-57,1.0*[inhibitor],97,-8,95
SMILES,MEKK2 WT-MEK5,UBC13 inh,MEKK2mut PB1 HTS,MEKK3 PB1 HTS,MEKK2wt confirm,MEKK2mut-MEK5,MEKK3 confirm
N#CNC(=Nc1cccc(Cl)c1)Oc1ccccc1,104,2,1,100,.,.,.
O=C(N/N=C/c1c(O)n(-c2ccccc2Cl)c(=O)c2ccccc12)C1COc2ccccc2O1 (centres undefined),103,-10,0,137*,100,-1,102
COc1ccc(C(=O)C[n+]2cccc3cc(OC)ccc32)cc1,105,2,3,100,.,.,.
COc1ccc(/C=N/Nc2cc(C)nc3c(C)cccc23)cc1,279*,21,71*,116,197,45,104
Cc1ccc(OCC(=O)N2CCN(C(=O)CCC3CCCC3)CC2)cc1,112,9,7,108,.,.,.
CSc1sc(C(=O)N2CCCCC2)c(-c2cccs2)c1C#N,100,14,1,103,.,.,.
COc1cc(OC)cc(C(=O)NCc2ccc3[nH]c(C)cc3c2)c1,103,6,0,104,.,.,.
COc1cc(C(=O)NCC(c2ccccc2)N(C)C)ccc1OCC(=O)N1CCOCC1 (centres undefined),90,14,-4,77,.,.,.
Cc1ccc[n+](CC(=O)Nc2cc(C(F)(F)F)ccc2Cl)c1,95,-4,-4,91,.,.,.
CSc1ccc(-c2sc(Nc3ccccc3)n[n+]2-c2ccc(F)cc2)cc1,139*,1,28*,109,128,12,111
COc1cc(/C=C2\SC(=Nc3ccc(O)cc3)NC2=O)cc(OC)c1OC,100,12,-1,104,.,.,.
CCOC(=O)c1c(C)n(C)c2cc(-c3cccc(C(F)(F)F)c3)c(O)cc12,100,-7,3,101,.,.,.
CC1(C)NC(=O)N(CC(O)Cn2nnc3ccccc32)C1=O (centres undefined),88,-4,-12,80*[inhibitor],115,11,105
CCCCOc1ccc(CC(=O)NCC(=O)O)cc1,92,3,-2,57*[inhibitor],99,3,105
CC1CC(C)CN(CCCNC(=O)C2CCN(S(=O)(=O)N3CCCCC3)CC2)C1 (centres undefined),118,7,10,123*,109,15,108
CC(C)COCC1CC2(CC(C)C(=O)CC2=O)C(=O)O1 (centres undefined),125,-7,17,123*,89,-10,85
CCN1CCN(Cc2ccc(NC(=O)c3cc(NC(=O)c4ccc5n[nH]nc5c4)cc(OC)c3)cc2C(F)(F)F)CC1,118,13,13,113,.,.,.
COc1ccc(-c2cn3cccnc3n2)cc1NC(=O)c1cc(OC)c(OC)c(OC)c1,27*[inhibitor],-2,-21,20*[inhibitor],100,-3,97
COc1ccc(C(=O)c2c(-c3ccc(OC)cc3)oc3ccc(-c4cc(OC)c(OC)c(OC)c4)cc23)cc1,94,?,-4,101,.,.,.
Cc1cccc(NCc2cc(Cl)ccc2O)n1,107,24,4,82*[inhibitor],101,3,101
CCn1cc(CNC(=O)CSc2nc(-c3ccc(OC)c(OC)c3)cc(C(F)(F)F)n2)c(C)n1,95,8,-1,91,.,.,.
CCCCOc1ccc(CSC2=NCCN2)cc1[N+](=O)[O-],108,-12,-1,98,.,.,.
CCCCC(=O)NC(=S)Nc1cccc(NC(=O)c2ccccc2)c1,61,0,-15,49*[inhibitor],96,-6,99
